MCF10A rerep: inducers of DNA re-replication in MCF 10A breast cells; MCF 10A DNA re-replication, Hoechst nuclear intensity, 48 h; Potency, µM (highest dose often 46.1 µM), for inactives: at the highest dose activity, positive = re-replication, actives largely listed as activators; actives 2.9% (n = 350,000); AID 624296; further: potency means the concentration at half of the fitted maximal effect; % of control where 0% means no effect; nearly all actives have a fitted effect of over 50% in size
Vif-APOBEC3G blk: Vif-A3G binding inhibition; Q9HC16; HeLa A3G-eYFP + Vif (tagged APOBEC3G with the HIV-1 protein that degrades it), YFP fluorescence, overnight; Potency, µM (doses to about 46.1 µM), for inactives: at the highest dose activity, negative = active, hits mostly inhibitors; actives 0.076% (n = 410,000); AID 602310; further: potency means the concentration at half of the fitted maximal effect; on the % scale 0 is the no-effect control and ±100 the full control effect; nearly all actives have a fitted effect of over 60% in size
Target sequence (Q9HC16 whole entry, looked up): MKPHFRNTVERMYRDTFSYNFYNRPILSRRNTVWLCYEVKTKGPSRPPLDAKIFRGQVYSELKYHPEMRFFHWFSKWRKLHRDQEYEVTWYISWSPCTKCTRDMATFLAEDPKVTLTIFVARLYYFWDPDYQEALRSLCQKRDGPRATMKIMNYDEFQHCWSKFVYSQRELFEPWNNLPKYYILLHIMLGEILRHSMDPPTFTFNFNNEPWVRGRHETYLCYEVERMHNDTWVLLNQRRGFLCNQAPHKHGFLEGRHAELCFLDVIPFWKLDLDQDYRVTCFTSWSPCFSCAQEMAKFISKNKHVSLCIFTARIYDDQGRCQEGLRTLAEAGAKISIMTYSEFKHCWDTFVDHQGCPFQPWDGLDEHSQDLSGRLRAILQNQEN
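Read-out is eYFP fluorescence (Ex 488/Em 500-530) from Vif-expressing HeLa A3G-eYFP cells; more signal means A3G escaped Vif-mediated degradation. Cells plated overnight, compound pinned in, incubated overnight at 37 deg C.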
Giardia kill: Giardia lamblia killing; Giardia lamblia trophozoite viability; activity change, % at 7.66 µM, hits read low; actives 0.15% (n = 340,000); in the data active means activity change below about -80%; inconclusive means between about -30% and that limit;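 further: parasites exposed to compound for two days anaerobically before the ATP read; on the % scale 0 is the no-effect control and ±100 the full control effect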
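Media and compound were dispensed first, then trophozoites at 100 cells/well; plates sat 48 hrs at 37 deg C without oxygen before ATP luminescence reagent was added and read after 15-30 min at room temperature.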
Vif-A3F inh: inhibitors of Vif-A3F interaction. HeLa A3F-eYFP + Vif (tagged APOBEC3F with the HIV-1 protein that degrades it), YFP fluorescence increase. Potency, µM (titrated, usually from 46.1 µM), inactives show at the top dose activity, negative = active. actives 0.2% (n = 390,000); further: potency means the concentration at half of the fitted maximal effect; % of control where 0% means no effect; nearly all actives have a fitted effect of over 65% in size
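HeLa cells stably expressing A3F-eYFP plus Vif, plated and incubated overnight at 37 deg C, then exposed to compounds overnight at 37 deg C. Blocked degradation read as raised yellow fluorescence (Ex 488/Em 500-530).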
IL-1B inflam inh: blocks inflammasome-driven IL-1 beta release; THP-1 LPS/ATP IL-1B secretion, AlphaLISA, 16 h; stronger effect = lower value; activity change, % at 57.5 µM; actives 4.7% (n = 360,000); AID 743279; in the data active means activity change below about -50%; inconclusive means mostly about -30% to -49%; further: on the % scale 0 is the no-effect control and ±100 the full control effect
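Secreted IL-1B measured by AlphaLISA bead assay after 16 h compound exposure of THP-1 cells; compounds (final up to 57.5 uM) added 1 h before LPS (250 ng/mL) and ATP (1.25 mM) stimulation; lower signal means less secretion.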
SW480 rerep: induces DNA re-replication in SW480 colon adenocarcinoma cells; AID 624297; Potency, µM (highest dose often 46.1 µM), without a hit: top-dose re-replication activation, most hits filed as activators; actives 1.8% (n = 340,000); SW480 DNA re-replication, Hoechst DNA content imaging, 48 h; further: potency means the concentration at half of the fitted maximal effect; % of control where 0% means no effect; nearly all actives have a fitted effect of over 55% in size
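Treated cells incubate 48 hr (37 C, 5% CO2), are stained 40 min with Hoechst, and nuclear fluorescence is enumerated; a rise in nuclei with high DNA signal marks re-replication.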
Active calls of the source: *; ? = inconclusive; . = no result given; [ ] = dose if it differs, or a comment. A selection: hits, their analogues and other compounds. The true share with any hit is near 6.9%. Unless noted, the call rests on the fitted dose curve; in most records, active means well fitted curve in the direction sought with a large enough effect; inconclusive means small, poorly fitted or top-dose-only effect, or another doubt; inactive means no such curve, though single readings can be large; an effect the other way counts as inactive or inconclusive.

SMILES | MCF10A rerep | Vif-APOBEC3G blk | Giardia kill | Vif-A3F inh | IL-1B inflam inh | SW480 rerep
C#CCSc1nncn1C(=O)/C=C/c1ccccc1 | -3.8% | -6.1% | -9.0 | -6.1% | -80.7* | -0.7%
O=C(NC(=S)Nc1ccc2c(c1)OCCO2)c1ccccc1 | -20.3% | -2.3% | -13.5 | -1.9% | -23.2 | ?
Cc1ccc(S(=O)(=O)N2CCCN(S(=O)(=O)c3ccc(C(F)(F)F)cc3)CC2)cc1 | 7.31µM* | -0.1% | -12.2 | -10.4% | 5.3 | 9.2%
CSCCC(NS(=O)(=O)c1ccc2c(c1)oc(=O)n2C)C(=O)Nc1ccc(Cl)cc1 (centres undefined) | . | -2.6% | . | -11.1% | . | .
Cc1cc(C)c2cc(CN(CCO)C(=O)Nc3ccc(F)cc3)c(=O)[nH]c2c1 | 5.8% | -6.9% | -10.7 | 0.0% | . | 0.0%
Cc1ccc(-c2c(C(=O)Nc3ccc(F)c(F)c3)oc(=O)c3ccccc23)cc1 | . | 2.6% | . | 1.1% | . | .
COc1cccc(N2CCN(C(=O)CC(C)(C)CC3=NS(=O)(=O)c4ccccc4N3)CC2)c1 | ? | 5.0% | -4.9 | 1.9% | 0.7 | -4.0%
CN(C)CCN(C)Cc1c2ccccc2c(CN(C)CCN(C)C)c2ccccc12 | ? | -1.2% | 13.5 | -17.2% | -83.8* | ?
CN1CCCc2cc(C=O)ccc21 | 1.4% | 2.2% | -15.9 | . | -7.7 | -3.7%[9.22 µM]
O=C(NNC(=O)c1ccc(Cl)cc1Cl)Nc1ccccc1 | -6.4% | 2.2% | 8.0 | -21.2% | -18.6 | -2.1%
Cn1c(N)c(Sc2ccc([N+](=O)[O-])cc2)c(=O)n(C)c1=O | 7.1% | -2.7% | -23.1 | 3.8% | 14.2 | -4.0%
NCCCn1c(C(=O)c2cc(Cl)c(N)c(Cl)c2)c2ccc(C(F)(F)F)cc2[n+]1[O-] | 0.5% | 5.0% | ? | -10.8% | ? | -9.3%
CCn1cnc2cc(NCc3ccc(N(C)C)cc3)ccc21 | ? | 5.2% | -17.0 | -5.7% | ? | 5.8%
CC(C)(C)OC(=O)N1CCCC1C(=O)NC1COC2CC(n3ccc(=O)[nH]c3=O)OC12 (centres undefined) | . | -0.2% | 22.0 | . | . | .
OCC1(Cc2ccccc2C(F)(F)F)CCN(Cc2ccccc2)CC1 | 3.2% | 6.6% | 9.7 | -2.3% | -61.0* | 3.2%
O=S(=O)(c1cc(Br)c(Br)s1)N1CCN(c2ccccc2)CC1 | . | 1.3% | . | -24.6% | . | .
COc1ccc(-n2cc(C(=O)NCCc3cc(OC)ccc3OC)c3ccccc3c2=O)cc1 | . | -1.9% | . | 16.6% | . | .
Cc1cc(O)c(C(C)C)cc1C1(c2cc(C(C)C)c(O)cc2C)OC(=O)c2ccccc21 | 9.2µM* | 2.5% | 16.1 | ? | -99.1* | ?
Cn1c(=O)n(C)c2cc(N3CCCCC3)c(NC(=O)c3ccc(Cl)cc3)cc21 | . | 5.8% | . | -2.1% | . | .
COc1ccccc1C(=O)Nc1ccccc1SC(=O)c1ccccc1OC | 20.6µM* | -20.0% | 6.8 | 1.0% | -2.9 | ?
O=C(C#Cc1ccccc1)c1ccccc1 | . | -28.6% | . | 0.3% | -108.2* | .
Cc1ccc(Cn2c(CNS(=O)(=O)c3c(C)cc(C)cc3C)nc3cccnc32)cc1 | . | -7.0% | . | ? | . | .
CCCC(=O)N(C1CC(C)C(C#N)(C#N)C1(C#N)C#N)N(C)C (centres undefined) | 2.91µM* | -9.4% | -2.8 | -3.3% | -100.7* | 4.61µM*
Cc1ccc(S(=O)(=O)N2CCN(c3nc(-c4ccc(CN5CCOCC5)s4)nc4ccccc34)CC2)cc1 | . | 2.0% | -6.7 | . | . | .
COc1ccc(S(=O)(=O)Nc2cccc(-c3ccc(N4CCCC4)nn3)c2)cc1F | . | -2.0% | . | 9.7% | . | .
SMILES | MCF10A rerep | Vif-APOBEC3G blk | Giardia kill | Vif-A3F inh | IL-1B inflam inh | SW480 rerep
CCC1CCCCN1CCCNC(=O)C1CCN(Cc2nc(-c3ccc(Cl)cc3)oc2C)CC1 (centres undefined) | ? | -6.3% | 12.4 | -16.3% | -90.3* | 4.2%
CCOC(=O)c1c(CSc2ccc(CC)cc2)oc2ccc(O)c(CN(C)C)c12 | ? | 0.4% | 2.1 | 16.6% | -101.1* | 18.4µM*
CN(C)c1nc(NCc2ccccc2)nc(N/N=C/c2ccc3c(c2)OCO3)n1 | 23.1µM* | -1.8% | 1.7 | -2.1% | -14.0 | 26.0%
COc1ccc(/C=C/C(=O)N2CCCc3ccccc32)c(OC)c1 | ? | -7.4% | -9.5 | -20.1% | ? | ?
COc1ccccc1-n1nnnc1SCC(=O)Nc1oc(C)c2c(C)n[nH]c(=O)c12 | 6.1% | -2.4% | 6.0 | -9.1% | 8.7 | 20.6µM*
CC1CC(N(C(=O)c2ccco2)c2ccccc2)c2ccccc2N1C(=O)c1ccco1 (centres undefined) | 30.1% | -0.4% | 14.2 | -7.5% | -7.5 | ?
COc1cccc(-n2nnc3c(=O)n(Cc4cccc(F)c4)cnc32)c1 | ? | -6.1% | 5.9 | -1.1% | -54.9* | 3.3%
O=C(CC1NCCC[C@H]1O)Cn1cnc2cc(Br)c(Cl)cc2c1=O (some centres undefined) | 2.5% | . | . | . | . | 0.5%
O=C(NNc1ccccc1[N+](=O)[O-])Nc1ccc(Cl)c(Cl)c1 | ? | -4.1% | 2.9 | ? | -92.8* | -2.3%
COc1ccc(OC)c(/C=C(\C#N)c2nc(-c3ccc(F)cc3)cs2)c1 | . | 1.3% | . | ? | . | .
CCN1/C(=C/c2ccc3cc(C)cc(C)c3[n+]2CC)Sc2cc(C)ccc21 | 5.8µM* | ? | 3.1 | 5.1% | -97.4* | 0.1%
CCOC(=O)c1c(NC(=O)CN2CCCCC2)sc2c1CCN(C(=O)OCC)C2 | 3.2% | -0.9% | 6.6 | 10.8% | -85.7* | 17.2%
COc1ccc(C(=O)/C=C/c2cn(CN3CCN(C)CC3)c3ccccc23)cc1 | 8.2µM* | -8.6% | -2.2 | 0.2% | -68.2* | 20.6µM*
Cc1cccc2c1-c1sc(C(=O)Nc3ccccc3C(N)=O)cc1CO2 | . | 2.2% | . | -8.2% | . | .
COc1ccccc1N1CCN(C(=O)c2sc3nc(-c4ccccc4)cn3c2C)CC1 | 0.7% | -0.1% | 10.7 | -6.8% | -75.5* | -5.6%
CCOC(=O)c1ccc(NC(=O)CN(Cc2ccc(C)cc2)S(=O)(=O)c2ccc(C)cc2)cc1 | . | -1.8% | . | 0.2% | . | .
Nc1ccccc1Nc1cc(-c2ccccc2)nn1-c1cccc(Cl)c1 | ? | 0.0% | 13.0 | ? | -52.1* | -3.5%
CC(C)Cn1c(N)c(C(=O)COC(=O)c2c(F)cccc2F)c(=O)n(C)c1=O | 0.517µM* | -5.5% | -23.6 | 3.7% | 3.7 | -56.1%

Compound activity deposited in PubChem BioAssay by National Center for Advancing Translational Sciences (NCATS).
